Assay results taken from PubChem BioAssay (Tox21).
Results filed as inconclusive are left out. Entries that show only a call come without a potency. Activity calls are given as the source filed them. Calls come from the whole dose curve.
Potency is the fitted concentration of half-maximal effect.

The molecules below were run against Acetylcholinesterase (Homo sapiens) (UniProt P22303) (assay: Acetylcholinesterase (AChE) small molecule antagonists: colormetric cell-based qHTS assay (AID 1347395; note: nearly all actives have a fitted effect of over 30% in size)). Conditions: SH-SY5Y cells AChE activity, colorimetric (Ellman); series mostly up to 115 µM.
Acetylcholinesterase (Homo sapiens), sequence (P22303 whole entry, looked up): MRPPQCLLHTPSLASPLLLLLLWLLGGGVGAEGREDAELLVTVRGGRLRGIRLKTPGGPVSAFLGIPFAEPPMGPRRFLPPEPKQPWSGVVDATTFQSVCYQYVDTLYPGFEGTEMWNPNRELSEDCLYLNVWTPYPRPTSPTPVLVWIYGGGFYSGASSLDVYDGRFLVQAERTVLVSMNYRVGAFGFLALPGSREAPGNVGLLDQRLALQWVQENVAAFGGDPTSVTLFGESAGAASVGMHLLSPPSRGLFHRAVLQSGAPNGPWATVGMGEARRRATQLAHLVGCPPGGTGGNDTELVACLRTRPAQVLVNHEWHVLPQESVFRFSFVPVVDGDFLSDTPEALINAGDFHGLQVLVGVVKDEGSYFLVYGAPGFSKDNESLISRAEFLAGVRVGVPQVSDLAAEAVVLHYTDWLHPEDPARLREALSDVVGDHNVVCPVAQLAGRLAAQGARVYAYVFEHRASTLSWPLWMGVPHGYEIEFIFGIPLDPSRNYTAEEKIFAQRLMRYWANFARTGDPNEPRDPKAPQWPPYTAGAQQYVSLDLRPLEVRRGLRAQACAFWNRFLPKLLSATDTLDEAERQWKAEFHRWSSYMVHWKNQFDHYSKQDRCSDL
Procedure, shortened: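 Colorimetric read-out: DTNB detects thiocholine released when cellular AChE in SH-SY5Y cells hydrolyses acetylthiocholine. Cells attached overnight, received compound for 30 min at 37 C, then substrate mix for 90 min at 37 C.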
For COC(=O)[C@@H](N)CCCN/C(N)=N/[N+](=O)[O-], the Potency was “inactive”.
For COc1cccc(C=O)c1, the Potency was “inactive”.
CC[C@H](O)C(C[C@H](C)N(C)C)(c1ccccc1)c1ccccc1 was tested, and the Potency was “inactive”.
In the case of CCc1ccc(C2CCNCC2)cc1, the Potency is reported as “inactive”.
CCN[C@@H](C)Cc1cccc(C(F)(F)F)c1 was tested, and the Potency was “inactive”.
With CCOC(=O)N(C)N=O the Potency was “inactive”.
For CCN(CCO)CCn1c(Cc2ccccc2)nc2c1c(=O)n(C)c(=O)n2C, the Potency was “inactive”.
With CCCCCCCCBr the Potency was “inactive”.
O=C(Cl)OCc1ccccc1 was tested, and the Potency was “inactive”.
For NNC(N)=O, the Potency was “inactive”.
CS(=O)(=O)c1ccc(C(=O)C2C(=O)CCCC2=O)c(Cl)c1COCC(F)(F)F was tested, and the Potency was 28.3 µM (active).
In the case of CC(C)[N+](C)(CCC(C(N)=O)(c1ccccc1)c1ccccc1)C(C)C, the Potency is reported as “inactive”.
For CC(Cc1ccccc1)NCCCCl (stereo not given), the Potency was “inactive”.
For NCC1(CC(=O)O)CCCCC1, the Potency was “inactive”.
In the case of C[C@H]1CCCC(=O)CCC/C=C/c2cc(O)cc(O)c2C(=O)O1, the Potency is reported as “inactive”.
For CCN1CCCC1CNC(=O)C(O)(c1ccccc1)c1ccccc1 (stereo not given), the Potency was “inactive”.
For O=c1[nH]oc2c1CCNC2, the Potency was “inactive”.
For Cc1ccc2c(c1)C1CN(C)CCC1N2 (stereo not given), the activity, negative = inhibition was -0.458% [at 23.6 µM] (inactive).
With CC(C)(C)C(=O)C(Cl)Cl the Potency was “inactive”.
In the case of CCNc1nc(NCC)nc(SC)n1, the Potency is reported as “inactive”.
Cc1ccc2cc(C)ccc2c1 was tested, and the Potency was “inactive”.
Nc1c(Cl)c(F)nc(OCC(=O)O)c1Cl was tested, and the Potency was “inactive”.
In the case of CNC(=O)Oc1cc(C)c(N(C)C)c(C)c1, the Potency is reported as 2.52 µM (active).
For CCOP(=S)(OCC)Oc1ccc(Cl)cc1Cl, the Potency was “inactive”.
Cc1ccc(-c2nc3ccc(C)cn3c2CC(=O)N(C)C)cc1 was tested, and the Potency was “inactive”.
In the case of CC(C)(C1CCC(O)CC1)C1CCC(O)CC1 (stereo not given), the Potency is reported as “inactive”.
For C[C@H](CN1CCOCC1)C(C(=O)N1CCCC1)(c1ccccc1)c1ccccc1, the Potency was “inactive”.
With CCOC(=O)CCl the Potency was “inactive”.
For Cl/C=C/CCl, the Potency was “inactive”.
For CC(=O)CN(CC(C)=O)N=O, the Potency was “inactive”.
With Oc1ccc(Cc2ccc(O)cc2)cc1 the Potency was “inactive”.
For C[C@H](N)C(=O)c1ccccc1, the Potency was “inactive”.
For CCOC(=O)c1ncn2c1CN(C)C(=O)c1c(I)cccc1-2, the Potency was “inactive”.
In the case of Clc1ccc(C(Cl)(Cl)Cl)cn1, the Potency is reported as “inactive”.
In the case of C=CC(=O)OCCN(C)C, the Potency is reported as “inactive”.
